{"source": "the supplement of paper PMC9948646", "note": "Values without a mark were called inactive.", "data": [{"test_system": "gramicidin D channels in DC22:1PC lipid vesicles (bilayer-modifying potency)", "experiment": "initial Tl+ fluorescence quench rate relative to no-drug control (NormRate, gramicidin monomer-dimer shift) (ratio (fold of control)); higher = stronger bilayer-modifying effect (equilibrium shifted toward conducting dimers), active = 1.5 or more", "conditions": "10 µM; lipid concentration 50 µM; temperature: 25 °C", "experimental": "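Stopped-flow fluorescence quench assay: ANTS-loaded DC22:1PC large unilamellar vesicles doped with gramicidin D (1:2000), 50 µM lipid, equilibrated 10 min with 10 µM drug (0.1% DMSO), mixed with Tl+ quench buffer at 25°C. Initial quench rate (Tl+ influx) was fitted with a modified stretched exponential and normalised to the no-drug control rate (NormRate); duplicates from two independent LUV preparations (triplicates for 7 drugs).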", "values": [{"smiles": "COc1ccc(CN2CCOc3ccc([C@@](C)(O)CN(C)C)cc3C2)cc1C", "initial Tl+ fluorescence quench rate": 1.2}, {"smiles": "Cc1ccc(S(=O)(=O)n2cc(-c3ccnc(N)c3)c3cc(Br)cnc32)cc1", "initial Tl+ fluorescence quench rate": "2.5 (active)"}, {"smiles": "CC(C)(C)OC(=O)N1CCC(Cn2nc(-c3cnc4ccccc4c3)c3c(N)ncnc32)CC1", "initial Tl+ fluorescence quench rate": "1.57 (active)"}, {"smiles": "Cc1cnc(CCNC(=O)c2cc(-c3ccc(Cl)cc3)cs2)[nH]1", "initial Tl+ fluorescence quench rate": 1.34}, {"smiles": "CCCCS(=O)(=O)Nc1ccc2cnn(C)c2c1", "initial Tl+ fluorescence quench rate": 1.36}, {"smiles": "O=C(c1ccc(F)cc1)N(CCNc1ccccc1)c1ccccc1", "initial Tl+ fluorescence quench rate": 1.36}, {"smiles": "[H]/N=C(/N)Nc1ccc(-c2ccc(-c3ccc(N=C(N)N)c(Cl)c3)o2)cc1Cl", "initial Tl+ fluorescence quench rate": "1.59 (active)"}, {"smiles": "NCCC[C@](N)(C(=O)O)C(F)F", "initial Tl+ fluorescence quench rate": 1.07}, {"smiles": "CC(C)NCC(=O)Nc1cccc(C(=O)Nc2cccc(C(F)(F)F)c2)c1", "initial Tl+ fluorescence quench rate": 1.37}, {"smiles": "c1ccc2c(c1)CN(CC1CC1)CC1(CCN(Cc3c[nH]c4cnccc34)CC1)O2", "initial Tl+ fluorescence quench rate": 1.06}, {"smiles": "Cc1ccc2nc(Cl)c(CNCc3cccs3)cc2c1", "initial Tl+ fluorescence quench rate": 1.03}, {"smiles": "Nc1cccnc1Nc1ccc(Cl)cc1", "initial Tl+ fluorescence quench rate": 1.05}, {"smiles": "Cn1c(=O)c2c(S(C)(=O)=O)snc2n(C)c1=O", "initial Tl+ fluorescence quench rate": 1.19}, {"smiles": "Oc1c(I)cc(I)c2cccnc12", "initial Tl+ fluorescence quench rate": 1.47}, {"smiles": "CC(C)(C)OC(=O)N1CCN(c2cc(-c3ccc(Oc4ccccc4)cc3)n[nH]2)CC1", "initial Tl+ fluorescence quench rate": "3.47 (active)"}, {"smiles": "NCCN(C(=O)c1ccc(Cl)cc1Cl)c1ccc(OCc2ccc(Cl)cc2)cc1", "initial Tl+ fluorescence quench rate": "5.93 (active)"}, {"smiles": "C[C@H]1C[C@@H]1C(=O)NC1CCN(CC2(c3ccccc3)CCCCC2)CC1", "initial Tl+ fluorescence quench rate": 1.06}, {"smiles": "O=S(=O)(c1ccc(Cl)cc1)N1CCN(C(=S)NCc2ccco2)CC1", "initial Tl+ fluorescence quench rate": "1.54 (active)"}, {"smiles": "COc1ccc(Nc2ccccc2NC(=O)c2ccc(O)nc2)cc1", "initial Tl+ fluorescence quench rate": 1.03}, {"smiles": "COc1cccc(-c2cc3c(Nc4cccnc4)nccc3[nH]2)c1", "initial Tl+ fluorescence quench rate": 1.5}, {"smiles": "Cn1ccnc1CNCCS(=O)(=O)c1cccc(Nc2ccc(-c3cccc(F)c3)cn2)c1", "initial Tl+ fluorescence quench rate": "2.38 (active)"}, {"smiles": "Cc1nc(-c2ccccn2)nc(N(C)CCc2ccccc2)c1Cl", "initial Tl+ fluorescence quench rate": "2.23 (active)"}, {"smiles": "COc1ccc(C2=NN(C3CCCCCC3)C(=O)C2(C)C)cc1OCc1ccccn1", "initial Tl+ fluorescence quench rate": "1.8 (active)"}, {"smiles": "CC(C)=CCC/C(C)=C\\CNCCN[C@H]1[C@@H]2C[C@H]3C[C@@H](C2)C[C@@H]1C3", "initial Tl+ fluorescence quench rate": "1.66 (active)"}, {"smiles": "CC1=Nc2ccc(Cl)cc2[C@H](c2ccccc2)N1CCNC(=O)CN(C)C", "initial Tl+ fluorescence quench rate": 1.07}, {"smiles": "CS(=O)(=O)c1ccc(C(=O)N(C[C@H]2CCCO2)c2nc3ccccc3s2)cc1[N+](=O)[O-]", "initial Tl+ fluorescence quench rate": "2.09 (active)"}, {"smiles": "C[C@H](c1ccc2c(c1)CCCC2)N(C)c1ncc2c(N)nc(N)nc2n1", "initial Tl+ fluorescence quench rate": "2.15 (active)"}, {"smiles": "O=C(c1ccc(NCCO)cc1)[C@H]1C[C@H]1c1ccc(Cl)cc1", "initial Tl+ fluorescence quench rate": "3.55 (active)"}, {"smiles": "CCOc1ccc2cc(-c3nn(CC4CCN(C)CC4)c4ncnc(N)c34)ccc2c1", "initial Tl+ fluorescence quench rate": 1.16}, {"smiles": "Cc1nn(C)cc1[C@H](C)Nc1nncc(-c2ccc(C(F)(F)F)cc2)n1", "initial Tl+ fluorescence quench rate": "1.93 (active)"}, {"smiles": "c1ccc(Oc2ccc(-c3cc(N4CCOCC4)[nH]n3)cc2)cc1", "initial Tl+ fluorescence quench rate": "2.4 (active)"}, {"smiles": "CC(C)(C)n1nc(-c2ccccc2)c2c(N)ncnc21", "initial Tl+ fluorescence quench rate": 1.03}, {"smiles": "CC(=O)N1CCc2cc3nc(C)cc(C)c3cc21", "initial Tl+ fluorescence quench rate": 1.09}, {"smiles": "CCCS(=O)(=O)N1CCC(CO)(Cc2ccccc2C(F)(F)F)CC1", "initial Tl+ fluorescence quench rate": "1.62 (active)"}, {"smiles": "COc1cc2ncnc(NC3CCN(Cc4ccccc4)CC3)c2cc1OC", "initial Tl+ fluorescence quench rate": 1.04}, {"smiles": "CC(=O)NC[C@H]1CN(c2ccc(-c3ccc(CO)cc3)c(F)c2)C(=O)O1", "initial Tl+ fluorescence quench rate": 1.22}, {"smiles": "O=C(NC1CCCCC1)N1CCN(Cc2ccc3c(c2)OCO3)CC1", "initial Tl+ fluorescence quench rate": 1.13}, {"smiles": "CCc1cc(=O)n(C)c(S[C@H](C)C(=O)Nc2ccc(F)cc2)n1", "initial Tl+ fluorescence quench rate": 1.15}]}]}
